Rows were chosen to be rich in hits. Some 10% of all compounds tested hit in one or more screens of this group.
KinaseGlo FLuc: Kinase-Glo luciferase inhibition (counter-screen); Kinase-Glo luciferase, ATP luminescence, 8 min; hit rate 0.28% among 200,000; Q27757; Potency, µM (series often up to 38.3 µM), for inactives: top-dose activity change, negative = inhibition, most hits filed as inhibitors; active = well fitted inhibition curve with a large enough effect; inconclusive = small, poorly fitted or top-dose-only effect; also: potency is read from the fitted curve at half-maximal effect; nearly all actives have a fitted effect of over 60% in size
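Luminescence was the read-out, taken after 8-minute incubation at ambient temperature. Luciferase turned over luciferin with 10 uM ATP in imidazole pH 7.2 buffer containing KCl, MgCl2, Tween 20 and BSA.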
HPGD block: blocks human HPGD enzyme activity | hit rate 4.3% among 150,000 | purified HPGD, NADH fluorescence kinetic, PGE2 substrate | P15428 | Potency, µM, without a hit: top-dose activity change, negative = inhibition, hits mostly inhibitors; also: potency is read from the fitted curve at half-maximal effect
Target sequence (P15428 whole entry, looked up): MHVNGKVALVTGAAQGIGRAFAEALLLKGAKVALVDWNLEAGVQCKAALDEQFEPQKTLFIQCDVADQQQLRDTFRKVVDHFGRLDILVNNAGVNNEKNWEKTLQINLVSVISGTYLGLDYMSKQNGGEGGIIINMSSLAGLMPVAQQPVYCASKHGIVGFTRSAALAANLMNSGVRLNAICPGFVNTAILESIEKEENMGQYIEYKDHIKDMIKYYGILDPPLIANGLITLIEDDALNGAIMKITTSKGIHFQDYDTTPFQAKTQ
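20 nM HPGD preincubated 15 min at room temperature with compound in 50 mM Tris-HCl pH 8, 0.01% Tween 20. Started with 1 mM NAD+ and 30 uM prostaglandin E2; NADH fluorescence (360/450 nm) read 5 times over 30-s intervals, last minus first.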
ALDH1A1 inh: inhibitors of human aldehyde dehydrogenase 1A1 | P00352 | Purified ALDH1A1, NADH fluorescence, propionaldehyde substrate | Potency, µM (series often up to 75.3 µM), inactives show at the highest dose activity, negative = inhibition, hits mostly inhibitors | hit rate 7.3% among 220,000 | AID 1030;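 also: potency is read from the fitted curve at half-maximal effect; plate controls were no enzyme wells and a reference inhibitor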
Target sequence (P00352 whole entry, looked up): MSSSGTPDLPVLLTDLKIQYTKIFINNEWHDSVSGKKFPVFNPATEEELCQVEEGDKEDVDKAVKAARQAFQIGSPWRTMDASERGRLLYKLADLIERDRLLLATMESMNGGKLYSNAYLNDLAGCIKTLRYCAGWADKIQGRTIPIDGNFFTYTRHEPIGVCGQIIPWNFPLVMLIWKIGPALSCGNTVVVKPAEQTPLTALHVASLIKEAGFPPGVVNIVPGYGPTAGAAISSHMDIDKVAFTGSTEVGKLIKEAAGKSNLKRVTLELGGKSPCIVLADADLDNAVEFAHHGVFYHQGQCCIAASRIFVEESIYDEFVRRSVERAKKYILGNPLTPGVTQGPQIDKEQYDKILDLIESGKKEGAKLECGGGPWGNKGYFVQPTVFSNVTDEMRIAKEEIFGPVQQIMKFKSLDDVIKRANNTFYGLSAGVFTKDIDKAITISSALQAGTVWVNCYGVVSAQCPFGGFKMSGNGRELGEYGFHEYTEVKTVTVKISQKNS
Lamin A splicing: changes lamin A minigene splicing in HeLa cells | HeLa LMNA splicing GFP/RFP minigene ratio, 48 h | Potency, µM (top dose mostly 46.1 µM), inactives show at the top dose ratio change, negative = inhibition, usual class: inhibitors | hit rate 0.01% among 200,000 | AID 1487; active = well fitted inhibition curve with a large enough effect in the signal ratio, with a control signal flat, not every such curve was filed as active; inconclusive = small, poorly fitted or top-dose-only effect, or effect the other way, or a change in a side signal; the % refers to the signal ratio; also: potency is read from the fitted curve at half-maximal effect
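S3 HeLa stable clones carrying a lamin A-EGFP splicing minigene plus DsRed2 were seeded at 600 cells/well in Opti-MEM with 2% FBS, pin-dosed and incubated 48 h at 37°C. Acumen cytometry (488 nm) gave the GFP/RFP total-intensity ratio.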
PNC assembly inh: blocks assembly of the perinucleolar compartment; activity change (PNC), negative = inhibition, % at 10 µM; hit rate 3.1% among 140,000; PC3M PTB-GFP, PNC prevalence imaging, 16 h; hits give low values;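 active = readout at or below -70, meaning at least 70% loss of cells showing the perinucleolar compartment, a nuclear body marking cancer cells; inconclusive = readout between -30 and a set limit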;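 also: plate controls were DMSO wells for no effect and camptothecin positive control wells for full effect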
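Compounds are pinned in duplicate onto adhered PC3M cells stably expressing GFP-tagged PTB and incubated 16 h at 37 C. Cells are then fixed, nuclei stained with Hoechst, and PNC-positive cells counted.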
An asterisk follows results filed as active; ? = inconclusive; / = no result shown; [ ] = remark or other dose. Unless noted, calls follow the shape of the dose curve; as a rule, active = well fitted inhibition curve with a large enough effect (not every such curve was filed as active); inconclusive = small, poorly fitted or top-dose-only effect, or another doubt; inactive = no such curve, though single readings can be large or run the other way. Unless noted, % is scaled to controls: 0 for no effect and ±100 for the full control effect.

SMILES | KinaseGlo FLuc | HPGD block | ALDH1A1 inh | Lamin A splicing | PNC assembly inh
CCOC(=O)C(=O)/C(C#N)=C/Nc1ccc(F)cc1 | 3% | -20% | 28µM* | 8% | ?
CCn1c(C(=O)N2CCc3ccccc3C2)cc2sccc21 | 2% | 3.2µM* | -2% | -5% | -22
NC(=O)c1ccc(NC(=O)c2cnc3ccccc3n2)cc1 | / | / | -6% | -3%[46 µM] | /
COc1ccc(/C=C/C2=CC(C)(C)NC(=S)N2)cc1OC | -1% | / | 7.9µM* | 0%[9.22 µM] | /
S=C(Nc1cccc(Br)c1)c1ccccc1 | -36% | 13µM* | 3% | ? | ?
CCOC(=O)CSC1=C(C#N)C(c2ccc(C)o2)CC(=O)N1 (centres undefined) | -1% | -9% | -14% | ? | -85*
Cc1ccccc1N=C1N=C(N)c2ccccc21 | 5% | -1% | 11% | ? | -96*
COC(=O)C1C(=O)N2CCCSC2=C(C#N)C1c1cccs1 (centres undefined) | 3% | -7% | 6.3µM* | 4% | -12
CC(C)c1onc(C(=O)N2CCCCC2C)c1[N+](=O)[O-] (centres undefined) | -1% | ? | -14% | -4% | -12
CC(C)n1cc(/C=N/NC(=O)COc2cccc3cccnc23)c2ccccc21 | / | / | ? | ? | -13
Cc1cc(C)c2c(=O)n(CC(=O)NCCCN3CCOCC3)sc2n1 | 7.9µM* | ? | ? | 4% | ?
COc1ccc(-n2c(C)cc(C=O)c2C)cc1Cl | 0% | 18µM* | 1µM* | 6% | -24
COC(=O)c1ccc(C(=S)N2CCOCC2)cc1 | 10% | 28µM* | 10µM* | 0% | 10
COC(=O)C1=C(C)NC(=O)CC1c1ccccc1 (centres undefined) | -1% | -19% | 1% | -3% | -16
FC(F)(F)c1cnc(NNC(=S)Nc2cccnc2)c(Cl)c1 | -1% | / | 2.2µM* | ? | /
CCOC(=O)C1Oc2ccccc2C(c2ccccc2)=C1C(C)=O (centres undefined) | 0%[39.9 µM] | -15% | ? | / | /
C1=C(CCNc2ncnc3c2[nH]c2ccccc23)CCCC1 | 1% | -25% | ? | ? | ?
O=[N+]([O-])c1ccc(N/N=C2/CCCCC2c2ccccn2)cc1 (centres undefined) | 2% | -14% | 0.045µM* | -2% | -28
Cc1nc([N+](=O)[O-])c(Sc2nc3ccc([N+](=O)[O-])cc3[nH]2)n1Cc1ccccc1 | 9% | ? | 7.5µM* | ? | ?
Cc1ccc(OCC(=O)NCC(=O)OCc2cc(=O)n3nc(C(C)C)sc3n2)cc1 | / | / | / | 1%[46 µM] | /
CCn1c(SCC(=O)c2cccs2)nnc1-c1cccs1 | / | / | ? | 8% | 41
Cc1ccc(C)c([C@@H]2NC(=O)c3ccccc3N2)c1 | 0%[7.66 µM] | ? | ? | / | /
CCC1CCCCN1C(=O)C1CC(c2cc(Cl)c(OC)cc2OC)=NO1 (centres undefined) | 2% | 14µM* | ? | -8% | 25
CCOC(=O)C1=C(c2ccccc2)NC(=S)NC1c1cccc([N+](=O)[O-])c1 (centres undefined) | / | / | 0.89µM* | -11% | -20
Cc1sc(NC(=O)c2cc(-c3ccccc3)nc3ccccc23)c(C(N)=O)c1C | 1% | -9% | 8% | ? | ?
SMILES | KinaseGlo FLuc | HPGD block | ALDH1A1 inh | Lamin A splicing | PNC assembly inh
CCOc1ccc(C(=O)CN2CCN(S(=O)(=O)c3ccc(F)cc3)CC2)cc1 | -1% | -1% | 20µM* | -2% | 30
Cc1ccc(C(=O)NCC(c2ccc3c(c2)OCO3)N2CCOCC2)cc1C (centres undefined) | / | / | / | -10%[46 µM] | /
COc1ccc(NC(=O)c2ccccc2F)cc1Cl | -9% | ? | -4% | -3% | -5
O=C(Nc1ccc(SC(F)F)cc1)c1ccc(F)cc1 | -2% | / | -3% | ? | /
COc1ccccc1Cc1nc2ccccc2nc1SCC(=O)Nc1c(C)cccc1C | / | / | / | -15%[46 µM] | /
O=C(c1ccc2ccccc2c1)C1CCCN(C(=O)c2noc3c2CCCC3)C1 (centres undefined) | -1% | / | 14µM* | / | /
O=C(COc1ccc(F)cc1)Nc1nnc(SCc2cc(=O)n3ccccc3n2)s1 | / | / | / | -7%[46 µM] | /
COc1ccc(N2CCN(C(=O)c3cccc(Cn4cc(Cl)cn4)c3)CC2)cc1 | -3% | -13% | -7% | ? | -112*
CCc1cccc(NC(=O)C2CCCN(c3ncnc4onc(-c5ccc(F)cc5)c34)C2)c1 (centres undefined) | / | / | / | -12%[46 µM] | /
Cc1noc(C)c1CSCC(=O)N1CCN(c2ccc([N+](=O)[O-])cc2)CC1 | 1% | -7% | 22µM* | ? | 32
COc1ccccc1/C=C/C(=O)NC(=S)Nc1ccc(S(=O)(=O)N(C)c2ccccc2)cc1 | -4% | -22% | 28µM* | 0% | -18
O=S(=O)(c1cnc(Cl)c(Cl)c1)N1CCCc2ccccc21 | 2% | -13% | 3.2µM* | -7% | 15
Cc1ccc(CNC(=O)Cc2cccs2)cc1 | -3% | 16µM* | 5% | 8% | -3
O=C(Nc1ccc2nc(SCC(=O)N3CCCC3)sc2c1)c1cccc(Br)c1 | / | / | / | -15%[46 µM] | /
CCOc1ccc(-c2nn(-c3ccccc3)cc2/C=C2\SC(N)=NC2=O)cc1C | 1% | 16µM* | 3% | 3% | -22
COc1c(OC2OC(C(=O)O)C(O)C(O)C2O)cc(O)c2c(=O)cc(-c3ccccc3)oc12 (centres undefined) | -2% | ? | ? | -8% | ?
O=C(NCc1cccs1)c1nc2c(nnn2Cc2ccccc2Cl)c(=O)[nH]1 | 0% | 6.3µM* | -1% | ? | -19
COc1ccccc1-n1c(SCC(=O)Nc2ccc3c(c2)OCO3)nc2c(c1=O)SCC2 | 2% | -18% | 20µM* | -2% | -16
CC(=O)c1cccc(NC(=S)NC2CCCCC2)c1 | 1% | -10% | -5% | ? | -23
CCCC(=O)c1ccc(N2CCCCC2)c(F)c1 | 0% | / | -11% | 1%[46 µM] | /
S=c1[nH]ncn1NCc1ccc(Cl)cc1Cl | 0% | / | 1.4µM* | / | /
CCOC(=O)C1CCCN(C2CC(=O)N(c3ccc(C(C)C)cc3)C2=O)C1 (centres undefined) | 1% | / | 10µM* | / | /
CCCCc1nc2c(c3c1C[C@H](C)OC3)CN(C(=O)c1cccnc1)CC2 | -3%[7.66 µM] | -18% | 6%[13.5 µM] | ? | /
O=C(Cc1cccs1)NC1C(=O)N2C(C(=O)[O-])=C(C[n+]3ccccc3)CSC12 (centres undefined) | -14% | 32µM* | 28µM* | ? | /
NC(=S)n1[nH]c(-c2ccc([N+](=O)[O-])cc2)c(N=Nc2ccccc2[N+](=O)[O-])c1=O | -1% | / | ? | ? | /
COc1ccc(C2NC(=S)NC3=C2CCCC3=C2SCCS2)cc1 (centres undefined) | 2% | / | ? | -9%[9.22 µM] | /
CNC(=O)CSCc1c(Cl)cccc1Cl | 0% | -17% | 9% | 6% | 41
O=C(NCc1ccc2c(c1)OCO2)NC1CCCCC1 | -1% | / | -4% | -1%[46 µM] | /
